The source of these data is PubChem BioAssay (NCI).

This is part of a sample that, as a whole, favours compounds with a hit. Of some 83,000 tested, about 20% had one in any assay.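 A percent growth of 40 corresponds to 60% growth inhibition; 0 means no net growth; -100 means all cells died. Active threshold: below 10.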 Active and inactive are the calls of the source.

The first assay concerns OVCAR-5 ovarian. Description: NCI-60 one-dose screen, 48 h (100 = growth as untreated, 0 = no growth, -100 = all killed). To be noted: 10 µM.
As for `COc1ccc(/C=C/C(=O)c2ccc(S(=O)(=O)NCCNc3nc(Nc4ccc(F)cc4)nc(N(C)C)n3)cc2)cc1`, the growth was 42.5% (inactive).
Same read-out and setting: the figure for `CC(=O)OC[C@@]1(C)C2CC[C@]3(C)C(CC=C4C5CC(C)(C)CC[C@]5(C(=O)Nc5ccccc5)CC[C@]43C)[C@@]2(C)C[C@@H](OC(C)=O)[C@@H]1OC(C)=O` (stereo partly drawn) is 81.4% (inactive); for `Nc1nc(Nc2ccc(Cl)cc2)nn1Cc1cccc(Br)c1` it is 49.7% (inactive).
Same read-out and setting: the figure for `CCCn1c(O)c(N=Nc2nc(-c3cc4ccccc4oc3=O)cs2)c2cc(Br)ccc21` is 98.3% (inactive); for `CC(=O)C1=C(C)NC(SCC(=O)Nc2ccc(S(=O)(=O)Nc3cc(C)on3)cc2)=NC1c1ccccc1` (stereo not drawn) it is 109% (inactive).
Still for that read-out and setting: the figure for `COc1cc2c3c(n(CCCn4ccnc4)c(=O)c2cc1OC)-c1nc2c(cc1C3=O)OCO2` is 57.2% (inactive); for `COc1ccc(-c2cc(C(=O)N=Nc3c(O)[nH]c4ccc(Br)cc34)c3ccccc3n2)cc1` it is 51.3% (inactive); for `CC1(c2ccccc2)NC(=O)N(CC(=O)Nc2ccc(C(=O)/C=C/C=C/c3ccccc3)cc2)C1=O` (stereo not drawn) it is 84.1% (inactive).
As to `O=c1c2ccccc2nc(COc2ccccc2)n1/N=C/c1ccc(F)cc1`, the growth was 94.2% (inactive).
For `O=C(Nc1cccc(C(F)(F)F)c1)c1cncc(C#Cc2cnc3ccc(N4CCOCC4)nn23)c1`, the growth is 1.83% (active).
Still for that read-out and setting: the figure for `CC(=O)Nc1ccc(-c2cn(-c3cccc(C(=O)Nc4ccc(F)c(C(F)(F)F)c4)c3)nn2)cn1` is 89.1% (inactive).
The same measure, in the same setting: the figure for `CN(C(=O)c1ccc(C(F)(F)F)cc1C(F)(F)F)c1sc2c(c1C#N)CCC(=O)C2` is 108% (inactive); for `[2H]C([2H])([2H])Oc1ccc2ncc(C#Cc3cncc(C(=O)Nc4ccc(CN5CCN(C)CC5)c(C(F)(F)F)c4)c3)n2n1` it is -92.9% (active).
For `O=c1cc(-c2ccccc2)oc2cc(OCCCCNCc3ccccc3)cc(O)c12`, the growth is 92.1% (inactive).
Still for that read-out and setting: the figure for `O=c1[nH]c2ccccc2cc1CSc1ccc(Nc2nccc(-c3ccc(C(F)(F)F)cc3)n2)cc1` is 36% (inactive); for `Cc1ccc(-c2nc(Nc3ccc(C)c(S(N)(=O)=O)c3)c3ccccc3n2)cc1` it is 94% (inactive).

The subject of the next assay is OVCAR-4 ovarian. The description is as above. To be noted: 10 µM.
As to `COc1cc(/C=C/C(=O)c2ccc(C(F)(F)F)cc2)ccc1Oc1nc(Nc2ccc(F)cc2)nc(N(C)C)n1`, the growth is 69.8% (inactive).
On the same count and under the same terms, the figure for `Cc1ccc(/C=C/C(=O)c2ccc(NC(=O)CSc3nnc(-c4c[nH]c5ccccc45)n3-c3ccccc3)cc2)c(C)c1` is 13.1% (inactive).
Same read-out and setting: the figure for `COc1ccc(/C=C/C(=O)c2ccc(S(=O)(=O)NCCNc3nc(Nc4ccc(F)cc4)nc(N(C)C)n3)cc2)cc1` is 21.8% (inactive); for `N#Cc1c(-c2ccc(Cl)cc2)cc(-c2ccccc2)nc1OCc1ccccc1` it is 76.9% (inactive).
Consider `Nc1nnc(-c2c[nH]c3ncccc23)c(-c2c[nH]c3ccc(Br)cc23)n1`, for which the growth was 55.7% (inactive).
Turning to `CC(=O)OC[C@@]1(C)C2CC[C@]3(C)C(CC=C4C5CC(C)(C)CC[C@]5(C(=O)Nc5ccccc5)CC[C@]43C)[C@@]2(C)C[C@@H](OC(C)=O)[C@@H]1OC(C)=O` (stereo partly drawn), the growth was 33.4% (inactive).
Still for that read-out and setting: the figure for `O=C(CSc1nnc(-c2c[nH]c3ccccc23)n1-c1ccccc1)Nc1ccc(C(=O)/C=C/c2cccc([N+](=O)[O-])c2)cc1` is 84.2% (inactive); for `C/C(=C\c1ccc(O)cc1O)c1ccc2ccc(O)cc2[o+]1` it is 74.4% (inactive); for `CCCCOc1ccc(Nc2nc3ccccc3nc2Nc2ccc(OCCCC)cc2)cc1` it is 93.6% (inactive).
Same read-out and setting: the figure for `Nc1nc(Nc2ccc(Cl)cc2)nn1Cc1cccc(Br)c1` is 46.8% (inactive).
Regarding `COc1ccc(/C=N/N=C(\C)c2ccc3c(c2)Nc2ccccc2S3)cc1O`, the growth is 41.7% (inactive).
With `O=C(CSc1nnc(-c2c[nH]c3ccccc23)n1-c1ccccc1)c1ccc(Br)cc1`, the growth is 46.2% (inactive).
On to `COC(=O)c1c(C(=O)OC)c2n(c1C)[C@@H]([C@@H](C)[C@H]1CC[C@H]3[C@@H]4CCC5=CC(=O)CC[C@]5(C)[C@H]4CC[C@]13C)SC2`, for which the growth is 38.5% (inactive).
The same measure, in the same setting: the figure for `COc1ccc(C(=O)/C=C/c2cc(C(F)(F)F)cc(C(F)(F)F)c2)cc1S(N)(=O)=O` is -80% (active); for `CCCn1c(O)c(N=Nc2nc(-c3cc4ccccc4oc3=O)cs2)c2cc(Br)ccc21` it is 98.9% (inactive); for `O/N=C(\CSc1nnc(-c2c[nH]c3ccccc23)n1-c1ccccc1)c1ccc(Br)cc1` it is -83.4% (active).
On the same count and under the same terms, the figure for `CC(=O)Oc1ccccc1C(=O)Oc1ccc(C(=O)/C=C/c2ccncc2)cc1` is 59.9% (inactive).
The same measure, in the same setting: the figure for `CC(=O)C1=C(C)NC(SCC(=O)Nc2ccc(S(=O)(=O)Nc3cc(C)on3)cc2)=NC1c1ccccc1` (stereo not drawn) is 100% (inactive); for `COc1cc2c3c(n(CCCn4ccnc4)c(=O)c2cc1OC)-c1nc2c(cc1C3=O)OCO2` it is 80.9% (inactive).
For the compound `O=S(=O)(Nc1ncccn1)c1ccc(-n2c(-c3ccc(Br)cc3)nc(-c3ccccc3)c2-c2ccccc2)cc1`, the growth was 57.7% (inactive).
Still for that read-out and setting: the figure for `COc1ccc(-c2cc(C(=O)N=Nc3c(O)[nH]c4ccc(Br)cc34)c3ccccc3n2)cc1` is 51% (inactive).
Consider `CCOC(=O)CNC(=O)CN(Cc1ccccc1)C(=O)[C@@]1(C)CCC[C@]2(C)[C@H]3CC4C(C(C)C)=C[C@]3(CC[C@H]21)[C@@H]1C(=O)CCC(=O)[C@H]41`, for which the growth was 49.4% (inactive).
Same read-out and setting: the figure for `CC1(c2ccccc2)NC(=O)N(CC(=O)Nc2ccc(C(=O)/C=C/C=C/c3ccccc3)cc2)C1=O` (stereo not drawn) is 68.7% (inactive); for `O=c1c2ccccc2nc(COc2ccccc2)n1/N=C/c1ccc(F)cc1` it is 76.9% (inactive); for `COc1ccc(-c2cc(-c3cc(C(=O)c4ccccc4)n4ccc(C)cc34)nc(N)c2C#N)cc1` it is 24.2% (inactive).
On to `COc1cc(C2CC(c3ccc(C)cc3)=Nc3c(N)nc(N)nc3N2)ccc1Oc1nc(Nc2ccc(F)cc2)nc(N(C)C)n1` (stereo not drawn), for which the growth is 50.9% (inactive).
The same measure, in the same setting: the figure for `O=C(Nc1cccc(C(F)(F)F)c1)c1cncc(C#Cc2cnc3ccc(N4CCOCC4)nn23)c1` is 12.7% (inactive); for `CC(=O)Nc1ccc(-c2cn(-c3cccc(C(=O)Nc4ccc(F)c(C(F)(F)F)c4)c3)nn2)cn1` it is 13.5% (inactive).
The same measure, in the same setting: the figure for `CN(C(=O)c1ccc(C(F)(F)F)cc1C(F)(F)F)c1sc2c(c1C#N)CCC(=O)C2` is 59.3% (inactive); for `C#CCNC(=O)CCC(=O)OC[C@]12CC[C@@H](C(=C)C)[C@@H]1C1CC[C@@H]3[C@@]4(C)CCCNC(C)(C)[C@@H]4CC[C@@]3(C)[C@]1(C)CC2` (stereo partly drawn) it is 30.3% (inactive).
The same measure, in the same setting: the figure for `COc1ccc2[nH]cc(/C=N/Nc3ccc(Br)cn3)c2c1` is 53.2% (inactive); for `[2H]C([2H])([2H])Oc1ccc2ncc(C#Cc3cncc(C(=O)Nc4ccc(CN5CCN(C)CC5)c(C(F)(F)F)c4)c3)n2n1` it is -34.6% (active).
In the case of `COc1ccc(CN2[C@H](C(=O)NCc3ccc(C(=O)NO)cc3)Cc3c([nH]c4ccccc34)[C@H]2C2CC2)cc1`, the growth is 51.8% (inactive).
On the same count and under the same terms, the figure for `O=c1cc(-c2ccccc2)oc2cc(OCCCCNCc3ccccc3)cc(O)c12` is 34.7% (inactive); for `O=c1[nH]c2ccccc2cc1CSc1ccc(Nc2nccc(-c3ccc(C(F)(F)F)cc3)n2)cc1` it is -60.3% (active).
On the same count and under the same terms, the figure for `CN(C)c1ccc(/C=C/c2nc3ccccc3c(=O)n2CC(=O)Nc2ccccc2)cc1` is 35.5% (inactive).
Same read-out and setting: the figure for `Cc1ccc(-c2nc(Nc3ccc(C)c(S(N)(=O)=O)c3)c3ccccc3n2)cc1` is 70.1% (inactive).
